The values that follow come from PubChem BioAssay (NCI).

Among the test systems are NCI-H23 lung; NCI-H226 lung; NCI-H322M lung; HOP-62 NSCLC; NCI-H460 lung; HOP-92 NSCLC; 786-0 renal; COLO 205 colon; DU-145 prostate; K-562 leukemia; MALME-3M melanoma; MDA-MB-231 breast; RXF 393 renal; SF-268 CNS; SF-295 CNS; SF-539 CNS; UACC-257 melanoma; M14 melanoma; A549/ATCC NSCLC.
Assay in all cases: NCI-60 one-dose screen, 48 h (100 = growth as untreated, 0 = no growth, -100 = all killed)
Common to all, as to settings: 10 µM unless noted

This is part of a sample that, as a whole, favours compounds with a hit. Of some 83,000 tested, about 20% had one in any assay.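 Assay: single dose, 48 h. Readout: percent growth (0 = no net growth; negative = cell death). Active: <10.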 A number with no mark means an inactive call. Active and inactive are the calls of the source.

Take `O=C(/C=C/c1cccc(O)c1)c1cccc(-n2cc(-c3ccccc3)[nH]c2=O)c1`: the growth is 14.4% in the test on NCI-H23 lung; 3.79% (active) in the test on NCI-H226 lung; 21.4% with NCI-H322M lung; 16.9% with HOP-62 NSCLC; 34.8% with NCI-H460 lung; 26.7% in the test with HOP-92 NSCLC. Also, the growth was -59.7% (active) with 786-0 renal; 83.8% with COLO 205 colon; -16.9% (active) with DU-145 prostate; 1.71% (active) in the test with K-562 leukemia; 0.0704% (active) in the test on MALME-3M melanoma; -5.57% (active) with MDA-MB-231 breast. For the same molecule, the growth is -62.4% (active) in the test with RXF 393 renal; 7.61% (active) with SF-268 CNS; 64.8% in the test on SF-295 CNS; -27.4% (active) in the test with SF-539 CNS; 95.6% in the test with UACC-257 melanoma; 64.5% with M14 melanoma.
Consider `O=Cc1ncc(-c2ccc(C(F)(F)F)cc2)c(NC2CCCCCC2)n1`, for which the growth in the test on NCI-H23 lung is -73.1% [100 µM] (active); with NCI-H226 lung, 28.2% [100 µM]; in the test on NCI-H322M lung, -5.95% [100 µM] (active); in the test on HOP-62 NSCLC, -94.9% [100 µM] (active); in the test with NCI-H460 lung it was -51.3% [100 µM] (active); in the test on HOP-92 NSCLC it was -95.4% [100 µM] (active). The growth is -79.2% [100 µM] (active) in the test on A549/ATCC NSCLC; -82.1% [100 µM] (active) in the test with 786-0 renal; -92.9% [100 µM] (active) in the test on DU-145 prostate; -50.2% [100 µM] (active) in the test with K-562 leukemia; -92% [100 µM] (active) in the test with MALME-3M melanoma; -87.8% [100 µM] (active) with MDA-MB-231 breast. Moreover, the growth with RXF 393 renal was -80.2% [100 µM] (active); in the test with SF-268 CNS, -83.9% [100 µM] (active); in the test on SF-295 CNS, -86.3% [100 µM] (active); in the test on SF-539 CNS it was -96.8% [100 µM] (active); in the test with UACC-257 melanoma it was -92% [100 µM] (active); in the test with M14 melanoma it was -91.6% [100 µM] (active).
On to `COc1cc(OC)c2c(c1Cl)O[C@]1(C2=O)C(OCc2ccccc2)=CC(=O)C[C@H]1C`, for which the growth in the test on NCI-H23 lung was 20.9%; with NCI-H226 lung, 45.8%; with NCI-H322M lung it was 36.4%; with HOP-62 NSCLC it was 5.17% (active); with NCI-H460 lung, 6.23% (active); in the test with HOP-92 NSCLC it was -16.7% (active). For the same molecule, the growth was 37.8% with 786-0 renal; -32.6% (active) in the test with COLO 205 colon; 14.7% in the test on DU-145 prostate; 2.98% (active) with K-562 leukemia; -42.4% (active) in the test on MALME-3M melanoma; 12.9% in the test on MDA-MB-231 breast. In addition, the growth in the test with RXF 393 renal was 0.23% (active); with SF-268 CNS, 21.3%; with SF-295 CNS it was -58% (active); in the test with SF-539 CNS, -16.4% (active); with M14 melanoma, 2.91% (active).
As for `C[C@H]1O[C@@H](O[C@H]2[C@@H](O)C[C@H](O[C@H]3[C@@H](O)C[C@H](O[C@H]4CC[C@]5(C)C6CC[C@]7(C)[C@@H](C8=CC(=O)OC8)CC[C@]7(O)C6CC[C@@H]5C4)O[C@@H]3C)O[C@@H]2C)C[C@H](O)[C@@H]1O` (stereo partly specified), the growth with NCI-H23 lung is -47.5% (active); in the test with NCI-H226 lung, -100% (active); in the test on NCI-H322M lung, -84.9% (active); in the test on HOP-62 NSCLC, -100% (active); with NCI-H460 lung, -97.3% (active); in the test with HOP-92 NSCLC, -29.3% (active). Besides, the growth is -93.4% (active) in the test on 786-0 renal; -92.6% (active) in the test on COLO 205 colon; -100% (active) in the test with DU-145 prostate; -45% (active) in the test with K-562 leukemia; -63.9% (active) in the test on MALME-3M melanoma; -48.6% (active) in the test on MDA-MB-231 breast. Further, the growth is -27.1% (active) in the test with RXF 393 renal; -100% (active) in the test on SF-268 CNS; -98.2% (active) in the test on SF-295 CNS; -94.6% (active) with SF-539 CNS; -100% (active) in the test with UACC-257 melanoma; -81.1% (active) with M14 melanoma.
Regarding `Nc1ccn(C2O[C@H](CO)[C@@H](O)[C@@H]2O)c(=O)n1` (stereo partly specified), the growth in the test with NCI-H23 lung is 28.2%; in the test on NCI-H226 lung, 34.3%; in the test with NCI-H322M lung it was 62.6%; in the test with HOP-62 NSCLC, 26.7%; with NCI-H460 lung, 6.43% (active); in the test on HOP-92 NSCLC, 53.8%. The growth in the test on 786-0 renal is 10.2%; in the test on COLO 205 colon it was 57.3%; in the test with DU-145 prostate it was 29.6%; in the test on K-562 leukemia, 62.4%; with MALME-3M melanoma, 57.2%; in the test on MDA-MB-231 breast, 68.8%. For the same molecule, the growth with RXF 393 renal was 83.4%; with SF-268 CNS, 34%; with SF-295 CNS, 50.8%; in the test on SF-539 CNS, 72.4%; in the test on UACC-257 melanoma, 54.5%; in the test with M14 melanoma, -15.7% (active).
As to `O=c1c2ccccc2c2nccn2c2cc(Cl)ccc12`, the growth with NCI-H23 lung was 72.6%; with NCI-H226 lung, 155%; in the test with NCI-H322M lung, 129%; in the test with HOP-62 NSCLC, 71.7%; in the test with NCI-H460 lung it was 101%; in the test on HOP-92 NSCLC, 28.8%. Moreover, the growth with A549/ATCC NSCLC is 71.7%; in the test on 786-0 renal, 91.6%; with DU-145 prostate, 98.1%; in the test with K-562 leukemia, 57.7%; in the test on MALME-3M melanoma, 159%; in the test on MDA-MB-231 breast, 126%. For the same molecule, the growth in the test with SF-268 CNS was 91.9%; in the test with SF-295 CNS, 85.5%; in the test with SF-539 CNS, 94.2%; in the test on UACC-257 melanoma it was 66.5%; in the test with M14 melanoma, 110%.
In the case of `CCc1ccc(-c2nc(SCC(=O)NC3CCCCC3)n[nH]2)cc1`, the growth with NCI-H23 lung is 55%; with NCI-H226 lung, 67.8%; in the test on NCI-H322M lung it was 78.4%; in the test with HOP-62 NSCLC, 94.6%; with NCI-H460 lung, 90.8%; with HOP-92 NSCLC, 67.6%. In addition, the growth was 73.4% in the test with 786-0 renal; 122% in the test on COLO 205 colon; 102% with DU-145 prostate; 33.3% in the test on K-562 leukemia; 88.2% with MALME-3M melanoma; 63.3% with MDA-MB-231 breast. The growth in the test with SF-268 CNS was 82.6%; with SF-295 CNS it was 15.8%; in the test with SF-539 CNS it was 92.9%; in the test on UACC-257 melanoma, -1.69% (active); with M14 melanoma it was 77.7%.
As to `CC(=O)N1N=C(c2ccc(Nc3ccnc4cc(Cl)ccc34)cc2)CC1c1ccc(Cl)cc1` (stereo unspecified), the growth in the test with NCI-H23 lung was 67.8%; in the test with NCI-H226 lung, 75.2%; with NCI-H322M lung it was 96.3%; in the test on HOP-62 NSCLC it was 73.1%; in the test with NCI-H460 lung, 62.9%; in the test with HOP-92 NSCLC it was 35.4%. Besides, the growth in the test on 786-0 renal was 62.5%; with COLO 205 colon it was 85.5%; in the test with DU-145 prostate, 67.3%; in the test with K-562 leukemia, 19.1%; in the test on MALME-3M melanoma it was 26.8%; with MDA-MB-231 breast, 72.7%. For the same molecule, the growth was 42.3% with RXF 393 renal; 53.3% in the test with SF-268 CNS; 15.4% with SF-295 CNS; 86.4% in the test on SF-539 CNS; 61.7% in the test on UACC-257 melanoma; 47.6% in the test on M14 melanoma.
